High-throughput results from PubChem.
The entries come from a sample that favours hits as a whole.
TbPYK inhibitor: inhibitors of Trypanosoma brucei pyruvate kinase | Q57TT1 | TbPYK enzyme, Kinase-Glo Plus ATP luminescence, 45 min | Potency, µM (highest dose often 76.8 µM), for inactives: at the top dose activity, negative = inhibition, actives largely listed as inhibitors | 410,000 tested, 0.12% active; active = well fitted curve in the direction sought with a large enough effect; inconclusive = small, poorly fitted or top-dose-only effect, or another doubt; inactive = no such curve, though single readings can be large; an effect the other way counts as inactive or inconclusive; note: potency is the fitted concentration of half-maximal effect; % is set by controls: 0 for no effect and ±100 for the full control effect; nearly all actives have a fitted effect of over 50% in size
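Luminescence from Kinase-Glo Plus, added after a 45-minute room-temperature reaction, served as the end-point read-out. The enzyme and substrate were preincubated with compound before ADP (130 uM final) initiated turnover. Concentration-effect curves came from normalized qHTS data.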
Shiga toxin inh: Shiga toxin inhibition; inhibition, % at 38.7 µM; 290,000 tested, 9.2% active; Vero cells, Shiga toxin protein synthesis inhibition reporter; in the data active = inhibition mostly above about 28%, no sharp cut-off; inactive = mostly below about 43%; note: 0% is about no effect
LmPK inhibitor: LmPK (Leishmania mexicana) enzyme inhibition; Potency, µM (top dose mostly 57.5 µM), for the others: at the highest dose activity change, negative = inhibition, usual class: inhibitors; 290,000 tested, 0.37% active; Q27686; purified LmPK, Kinase-Glo ATP luminescence, 1 h; AID 1721; active = well fitted curve in the direction sought with a large enough effect; inconclusive = small, poorly fitted or top-dose-only effect, or another doubt; inactive = no such curve, though single readings can be large; an effect the other way counts as inactive or inconclusive; note: potency is the fitted concentration of half-maximal effect; % is set by controls: 0 for no effect and ±100 for the full control effect
Target sequence (Q27686 whole entry, looked up): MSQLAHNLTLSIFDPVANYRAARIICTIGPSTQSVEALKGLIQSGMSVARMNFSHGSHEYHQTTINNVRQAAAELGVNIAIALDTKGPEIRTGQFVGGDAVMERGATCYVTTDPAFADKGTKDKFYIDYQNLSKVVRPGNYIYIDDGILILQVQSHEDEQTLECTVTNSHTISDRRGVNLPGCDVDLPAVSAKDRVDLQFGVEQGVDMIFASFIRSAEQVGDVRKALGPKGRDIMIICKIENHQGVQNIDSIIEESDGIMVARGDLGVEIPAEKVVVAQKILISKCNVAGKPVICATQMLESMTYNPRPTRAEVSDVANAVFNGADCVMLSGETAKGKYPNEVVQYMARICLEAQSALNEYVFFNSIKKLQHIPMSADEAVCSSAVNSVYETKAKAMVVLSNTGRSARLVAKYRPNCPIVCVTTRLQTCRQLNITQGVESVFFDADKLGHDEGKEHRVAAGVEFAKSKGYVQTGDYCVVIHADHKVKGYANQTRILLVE
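ATP generated from ADP (0.1 mM) and PEP (0.5 mM) by 0.1 nM LmPK over 1 h at room temperature (pH 7.2 imidazole buffer) was detected by coupled luciferase luminescence. Values were normalized to uninhibited and no-enzyme wells.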
SARS PLpro yeast: inhibitors of SARS-CoV papain-like protease in yeast. Potency, µM (doses to about 32.9 µM), inactives show at the top dose activity, positive = growth rescue, most hits filed as activators. 330,000 tested, 0.19% active. S. cerevisiae expressing SARS-CoV PLpro, growth rescue; note: potency is the fitted concentration of half-maximal effect; 0% is about no effect; nearly all actives have a fitted effect of over 55% in size
NS1 function inh: inhibitors of influenza NS1 protein function; Potency, µM (highest dose often 46.1 µM), for the others: at the top dose activity, positive = more growth; 270,000 tested, 0.4% active; note: potency is the fitted concentration of half-maximal effect; actives are rising curves; nearly all actives have a fitted effect of over 50% in size
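Growth recovery, yeast-based: influenza A NS1 expressed in S. cerevisiae causes slow growth, and suppressors are detected by OD600. The parent strain without NS1 is used as positive control.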
CHX counter: counter-screen hit for Shiga toxin inhibitors, cycloheximide. 300,000 tested, 12% active. max response, %. AID 2314. cell reporter, cycloheximide protein synthesis inhibition counterscreen; in the data active = max response mostly above about 13%, no sharp cut-off; inactive = mostly below about 14%; note: read at 38.3 µM for the half of the compounds with a filed dose; 0% is about no effect
The depositor's hits bear a star; ? = inconclusive; . = no result given; + = active, no number. Unless noted, calls come from the whole dose curve.

SMILES	TbPYK inhibitor	Shiga toxin inh	LmPK inhibitor	SARS PLpro yeast	NS1 function inh	CHX counter
CC(=O)NC(c1ccccc1)c1cc([N+](=O)[O-])c2cccnc2c1O (centres undefined)	-18%	16	-1%	2%	.	-2
O=C(O)C1CC=CCC1C(=O)N1CC=C(c2ccccc2)CC1 (centres undefined)	-15%	44*	0%	-2%	.	29*
Cc1ccccc1-c1cccc([C@@H]2C[C@H]3CN(Cc4cccnc4)C(=O)[C@]34CCCN24)c1	-14%	-6	-4%	0%	3%	-3
Cc1nc(-c2cccs2)sc1C(=O)NN	5%	-15	-2%	4%	1%	-1
CCOC(=O)c1cn(Cc2ccccc2)nc1-c1ccccc1	3%	.	.	.	.	.
Cc1nc(-c2ccccc2)sc1C(=O)/C=C/c1ccc(Cl)cc1	2%	-16	3%	-2%	1%	-1
COc1ccc(NC(=O)COC(=O)Cc2c(F)cccc2Cl)cc1	3%	33*	4%	-2%	.	45*
NC(=O)N/N=C/c1cn(-c2ccccc2)nc1-c1ccccc1	-4%	60*	2%	-4%	.	31*
CCOC(=O)c1[nH]c2ccc(OC)cc2c1C	2%	73*	-2%	0%	-14%	29*
Nc1sc2c(c1C(=O)NC1CC1)CCCC2	?	.	.	-5%	.	.
COc1ccc(NC(=O)c2c(N)no[n+]2[O-])cc1	3%	48	-4%	1%	.	16*
COC(=O)c1ccccc1NC(=O)Nc1ncccc1C	2%	-14	-3%	0%	5%	-3
CC(C)C1Oc2ccccc2C(=O)N(CC(=O)c2ccc3c(c2)OCCO3)C1=O (centres undefined)	3%	92*	3%	-1%	3%	47*
CCC(=O)N1CCN(c2ccc(NC(=O)c3ccc([N+](=O)[O-])o3)cc2Cl)CC1	4%	-35	-5%	-24%	.	-23
Cc1ccc2c(c1)cc1c(=O)[nH]ncn12	12%	88*	-2%	2%	-11%	8
Cn1c(=O)cc(OCC(=O)NCc2cccs2)c2ccccc21	-1%	51*	3%	5%	.	18
Cc1ccc2ncc(C(=O)NCCc3ccc(S(N)(=O)=O)cc3)c(=O)n2c1	-3%	.	.	.	.	.
O=C(Nc1nnc(C2CCCCC2)s1)c1ccco1	-9%	80*	4%	5%	-43%	34*
COc1ccc(CCC(=O)Nc2sccc2C#N)cc1	-7%	131*	?	0%	.	51*
Cc1cc(C)c(S(=O)(=O)c2ccccc2)c(=O)[nH]1	2%	13	-3%	2%	3%	18*
O=C(Nc1ccccc1)Nc1cccc(-c2nnco2)c1	1%	48*	1%	-1%	-4%	20*
COc1cc2c(cc1NC(=O)c1cncc(Br)c1)oc1ccccc12	4%	-9	2%	-4%	1%	-2
NC(=O)c1ccccc1N/C=C/C(=O)c1cccs1	-14%	45*	16µM*	?	-18%	44*
O=C(CSc1nc2c(c(=O)[nH]1)CCCC2)Nc1cccc(O)c1	3%	.	.	.	.	.
CC1(C)CC(=O)C2=C(C1)Nc1ccccc1N=C2	.	85*	-22%	-23%	-13%	50*
SMILES	TbPYK inhibitor	Shiga toxin inh	LmPK inhibitor	SARS PLpro yeast	NS1 function inh	CHX counter
S=C(N=Nc1ccccc1)NNc1ccccc1	-7%	122*	0%	2%	-40%	54*
Brc1c(CSc2nc3ccccc3o2)nc2ncccn12	4%	58	-7%	-7%	-121%	40*
Oc1ccc(/C=N/Nc2ccc(C(F)(F)F)cn2)c(O)c1	.	56*	-6%	-11%	-60%	52*
c1coc(-c2ccnc(-n3cccc3)n2)c1	3%	19	0%	-2%	.	46*
CCN(CC)S(=O)(=O)c1cccc(-c2cn3cc(C)ccc3n2)c1	5%	98*	2%	-8%	-7%	66*
CC1(C)CC(=O)c2sc(NC(=O)CN3CCCCC3)nc2C1	-4%	27	-2%	-3%	-2%	16
Cc1ccc(NC(=S)Nc2ccccn2)cc1C	-16%	85*	1%	2%	-4%	65*
O=C(Nc1ccc(F)cc1F)N1CCCCCC1	2%	23	1%	9%	-7%	27*
C/C(CC(=O)Nc1cccc(F)c1)=N\NC(=O)c1ccncc1	-5%	28	-5%	18%	?	10
CC(C)C(=O)Nc1cccc(NC(=S)NC(=O)c2ccc([N+](=O)[O-])cc2)c1	1%	54	-2%	8%	2%	15
O=C(CCC1CCCN(C(=O)c2cccnc2)C1)NCc1ccccc1F (centres undefined)	0%	3	-13%	-2%	3%	17*
O=C(CC(C(=O)O)c1ccc(F)cc1)c1ccc(Cl)cc1 (centres undefined)	0%	-3	2%	1%	-2%	1
O=C(N/N=C/c1ccccn1)c1sc2ccccc2c1Cl	-2%	89*	4%	-6%	-72%	44*
O=S(=O)(NCCc1csc2nc(-c3ccc(F)cc3)nn12)c1ccc(Br)cc1	-1%	.	.	.	.	.
O=C(O)c1cc(N=Cc2ccccc2O)cc(C(=O)O)c1	.	.	.	.	3%	.
CC(C)(C)C(=O)NNC(=O)c1cc(C(C)(C)C)nn1Cc1ccccc1	-1%	-5	2%	-1%	-1%	-3
COc1ccccc1C(=O)NNC1=C(C(=O)C(F)(F)F)CCC1	6%	84*	0%	0%	20%	17*
COCc1nn2c(N)c(-c3ccccc3)cnc2c1-c1ccccc1	-1%	33*	0%	-2%	8%	38*
Cc1nn(Cc2ccccc2)c(C)c1C(=O)N1CCN(S(=O)(=O)/C=C/c2ccccc2)CC1	-6%	.	.	0%	.	.
C(=Cc1nc2ccccc2o1)c1ccc2c(c1)OCO2	-16%	.	.	.	.	.
C=CCN=c1scc(-c2ccc(F)cc2)n1/N=C/c1ccccn1	1%	90*	6%	-2%	-17%	19*
COc1ccc(/C=C(/C#N)C(=O)Nc2ccccc2C)cc1C(=O)O	-5%	-4	-3%	2%	-5%	0
Cn1c(=O)c(C(=O)NCC2CCCO2)c(O)c2ccccc21 (centres undefined)	-3%	45	-10%	-1%	-43%	27*
COc1ccc(O)c(-c2cc(-c3ccccc3Cl)[nH]n2)c1	-3%	33*	9%	-32%	-137%	26*
COc1cccc(-c2ccccc2C2=CC(=O)CC(C)(C)C2=O)c1	-7%	.	.	.	.	.
